Legend:
Experiment in all cases: PBM binding z-score (relative to random genomic background probes); higher = stronger binding; sequences stand for … in GC…GCGATTGACAGCGTAGAATGAAGG
[1] = test system: FXR:RXRa (NR concentration 270 nM, RXRa partner concentration 90 nM)
How it was run: (§1)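 Regression normalization was applied to scanned fluorescence from custom Agilent 4×180K protein-binding microarrays. Before scanning, arrays were incubated 1 h with ligand-free nuclear receptor dimers, and binding was detected with antibodies against each partner (one per run). Binding z-scores use the random background probes as reference.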

[2] = test system: LXRa:RXRa (NR concentration 270 nM, RXRa partner concentration 90 nM)
How it was run: as §1

[3] = test system: LXRa homodimer (NR concentration 270 nM)
How it was run: as §1

[4] = test system: LXRb:RXRa (NR concentration 270 nM, RXRa partner concentration 90 nM)
How it was run: as §1

[5] = test system: LXRb homodimer (NR concentration 270 nM)
How it was run: as §1

[6] = test system: PPARa:RXRa (NR concentration 270 nM, RXRa partner concentration 90 nM)
How it was run: as §1

[7] = test system: PPARg:RXRa (NR concentration 180 nM, RXRa partner concentration 90 nM)
How it was run: as §1

[8] = test system: PPARg:RXRa 270nM:90nM, anti-RXR (NR concentration 270 nM, RXRa partner concentration 90 nM)
How it was run: as §1

[9] = test system: PPARg:RXRa 30nM:10nM, anti-RXR (NR concentration 30 nM, RXRa partner concentration 10 nM)
How it was run: as §1

[10] = test system: PPARg:RXRa 90nM:30nM, anti-RXR (NR concentration 90 nM, RXRa partner concentration 30 nM)
How it was run: as §1

[11] = test system: PPARg:RXRa DBDmut IVT, anti-RXR (DBD mutation: RXRa K156A/R161A, NR concentration 270 nM, RXRa partner concentration 90 nM)
How it was run: as §1

[12] = test system: PPARg:RXRa IVT, anti-PPARg (NR concentration 270 nM, RXRa partner concentration 90 nM)
How it was run: as §1

[13] = test system: PPARg DBDmut:RXRa IVT, anti-PPARg (DBD mutation: PPARg1 K132A/R137A, NR concentration 270 nM, RXRa partner concentration 90 nM)
How it was run: as §1

[14] = test system: PPARg DBDmut IVT, anti-PPARg (DBD mutation: PPARg1 K132A/R137A, NR concentration 270 nM)
How it was run: as §1

[15] = test system: PPARg homodimer (NR concentration 180 nM)
How it was run: as §1

[16] = test system: PXR:RXRa (NR concentration 270 nM, RXRa partner concentration 90 nM)
How it was run: as §1

[17] = test system: PXR homodimer (NR concentration 270 nM)
How it was run: as §1

[18] = test system: RARa:RXR (NR concentration 270 nM, RXRa partner concentration 90 nM)
How it was run: as §1

[19] = test system: RARa homodimer (NR concentration 270 nM)
How it was run: as §1

[20] = test system: RARb:RXRa (NR concentration 270 nM, RXRa partner concentration 90 nM)
How it was run: as §1

Row | Sequence | PBM binding z-score [1] | PBM binding z-score [2] | PBM binding z-score [3] | PBM binding z-score [4] | PBM binding z-score [5] | PBM binding z-score [6] | PBM binding z-score [7] | PBM binding z-score [8] | PBM binding z-score [9] | PBM binding z-score [10] | PBM binding z-score [11] | PBM binding z-score [12] | PBM binding z-score [13] | PBM binding z-score [14] | PBM binding z-score [15] | PBM binding z-score [16] | PBM binding z-score [17] | PBM binding z-score [18] | PBM binding z-score [19] | PBM binding z-score [20]
1 | AGAATGAGGTTACCAAAGATCAGGGACACGCTTG | 2.25 | 6.38 | -0.0151 | 3.01 | -0.234 | 3.38 | 2.84 | 2.9 | 0.908 | 2.29 | 4.01 | 3.4 | 0.894 | 0.0801 | 0.873 | 1.29 | 0.182 | 2.1 | 0.459 | 2.14
2 | AGAATGAGGTTATTAAGAGCAGGGAATTGCGGTC | 1.73 | 1.76 | 0.247 | 1.32 | 0.0744 | 2.77 | 1.58 | 1.87 | 0.503 | 1.45 | 2.93 | 2.39 | 0.24 | -0.178 | 0.998 | 1.08 | 0.932 | 1.42 | 0.134 | 1.47
3 | CCTACTGGGCCACGAAAGGTCATCGATTCAGTGA | 3.74 | 5.24 | 4.54 | 4.28 | 0.188 | 5.09 | 5.36 | 5.2 | 2.42 | 4.73 | 5.98 | 5.97 | -0.47 | 0.605 | 4.31 | 5.62 | 0.616 | 6.08 | 0.927 | 4.17
4 | ATCTCTAGGTAAGACTCAGTCCAGTGAAGAACGC | 0.392 | 0.554 | -0.00583 | -0.0175 | 0.668 | -0.0468 | 0.17 | 0.258 | 0.405 | 0.142 | 1.91 | 1.22 | -0.449 | 2 | 0.717 | -0.0905 | 0.481 | -0.0301 | 0.973 | 0.0795
5 | GCTCCTAGGTCAGGTTGGTCAGCTAACGGGTACG | 1.88 | 1.13 | 0.0623 | 1.09 | 0.0222 | 2.12 | 0.889 | 1.34 | -0.42 | 0.479 | 3.08 | 2.33 | 0.131 | -0.79 | 0.823 | 0.632 | 0.2 | 1.26 | -0.173 | 3.58
6 | CAAACTAGGTCCCAGAGGTCAAAGTCCGTGCGTA | 4.91 | 5.18 | 5.61 | 5.18 | 1.42 | 4.98 | 4.51 | 4.75 | 2.13 | 4.08 | 4.19 | 4.68 | 1.03 | 0.477 | 2.64 | 5.55 | 2.66 | 5.68 | 1.33 | 3.8
7 | CGTCCAAGGTCAGCAGGCCAGTGAAAGCGACGTG | 4.9 | 3.41 | -0.314 | 2.31 | -0.659 | 4.69 | 2.86 | 3.35 | 0.155 | 1.84 | 2.35 | 2.56 | -0.196 | -0.403 | 1.55 | 2.26 | -0.0334 | 3.14 | 0.266 | 5.01
8 | ACAGACCGGTGAGTGAAGGTAACTCAGCTGGACG | -0.151 | -0.178 | -0.654 | -0.711 | -0.849 | -0.708 | 0.147 | -0.715 | -0.631 | -1.01 | -0.439 | -0.283 | -0.662 | -1.09 | -0.786 | -0.593 | -0.655 | -0.54 | -0.997 | -0.197
9 | ATCTGTAGGTAAGACTCAGTTCAGTGAAGAACGC | 0.0473 | 0.226 | 0.296 | 0.0254 | -0.0598 | 0.0967 | 0.00745 | 0.0947 | -0.305 | -0.0173 | 1.14 | 0.619 | 1.11 | 1.11 | 0.0779 | 1.18 | 1.28 | 0.421 | 0.498 | 0.161
10 | TCGAGTAGGTTAGGAGCATTCAGAATGGCGTCGA | -0.126 | -0.0909 | -0.756 | -0.438 | -1.39 | 0.24 | 0.0725 | 0.668 | 0.928 | 0.741 | 1.4 | 0.397 | -0.907 | -1.2 | -0.371 | -0.392 | -0.58 | -0.181 | -0.978 | 0.0424
11 | TCTAGCAGGCCAGCGGGTCACTCAAGAGGTACGG | 0.662 | 0.558 | -0.567 | 0.777 | -0.97 | 1.92 | 0.601 | 1.74 | 1.72 | 1.65 | 0.972 | 1.03 | -0.284 | -0.723 | 0.406 | 1.12 | -0.865 | 1.81 | -0.465 | 1.81
12 | CAAACTAGGTCAAAGGTCAAAGTGGAGCCAACCA | 7.94 | 7.01 | 5.57 | 6.96 | 3.14 | 7.45 | 13.9 | 11.2 | 12.3 | 13.7 | 8.72 | 9.15 | 3.29 | 1.05 | 7.6 | 7.01 | 2.04 | 8.86 | 5.25 | 5.8
13 | GTACCAAGGTTAATAGGTCGTTGATGAGTAGGCG | 2.13 | 1.67 | 0.289 | 1.34 | -0.213 | 3.18 | 3 | 3.43 | 1.01 | 2.5 | 1.85 | 3.6 | 0.0971 | -0.158 | 2.1 | 1.69 | 0.273 | 2.82 | 0.938 | 2.5
14 | CATACAGGGTCAGCTAGGCCAGACTAGGGACGGC | 4.02 | 2.77 | -0.135 | 1.97 | 0.282 | 4.06 | 3.31 | 2.8 | 0.502 | 1.8 | 1.3 | 2.37 | 0.631 | 0.373 | 0.901 | 2.01 | 0.149 | 2.36 | 0.259 | 3.94

From the supplement of paper PMC6555819
